# Test results published in ChEMBL document CHEMBL3988442, “University of Dundee, Small-Polar-MMV Screening Library” (2021).
# In all, about 48,000 compounds went through this assay and about 13,000 (27%) showed an effect of 50% or more. The list shows a part of the results.
# Test system: Wolbachia pipientis
# Assay: Anti-Wolbachia Cell-Based Screen
# Assay type: functional
# Parameters: scale not given: in the data most compounds retested in dose-response had high values
# Conditions: 5 µM
row,SMILES,Percent Effect
1,O=C(c1ccnc(-n2cnnc2)c1)N1CCCC2(CCNC2)C1 (stereo unspecified),-10.09%
2,Fc1cnccc1CN1CCC2(CCN2c2ncccn2)C1.O=C(O)C(F)(F)F (stereo unspecified),-1.377%
3,c1ccc(CN2CCN3C[C@H](Oc4cccnc4)C[C@H]3C2)nc1,-1.108%
4,CS(=O)(=O)N1CCN(CC2CC2)c2ncccc2C1,6.456%
5,CC(C)C(NC(=O)c1ccco1)C(=O)N1CCC2(CC1)OCCO2 (stereo unspecified),-15.39%
6,CN(C)[C@@H]1CN(C(=O)Cc2cccc(F)c2)[C@@H]2CCCO[C@H]12.O=C(O)C(F)(F)F,118.8%
7,O=C(O)C(F)(F)F.O=C(O)C(F)(F)F.c1cncc(CO[C@H]2CN(Cc3ccco3)[C@@H]3COC[C@H]23)c1,97.44%
8,Cc1cccc(CN2CCN(C(=O)N(C)C)[C@@H]3CS(=O)(=O)C[C@@H]32)n1,-5.175%
9,Cc1cccc(CO[C@@H]2CC[C@H]3[C@H]2OCCN3Cc2ccsc2)n1.O=C(O)C(F)(F)F.O=C(O)C(F)(F)F,-22.6%
10,Cn1ccnc1NC[C@@H]1CCC[C@@H]2CN(Cc3cccnc3)C[C@@H]21.O=C(O)C(F)(F)F,109.4%
11,CCN1CCC2(CCC1=O)CN(c1nccc(N)n1)CCN2C (stereo unspecified),-7.397%
12,COc1ncccc1CN1C[C@H]2CCN(C(C)C)C[C@H]2C1.O=C(O)C(F)(F)F.O=C(O)C(F)(F)F,108.8%
13,Cc1noc(C)c1CN1C[C@H](OCC2CC2)[C@H]2OCCC[C@H]21.O=C(O)C(F)(F)F,2.314%
14,O=C(C1CCCCC1)N1CCO[C@@H]2CNC[C@@H]21,-9.765%
15,Cc1nc(CC(=O)N(C)C2CCCN(CCc3ccccc3)C2)cs1 (stereo unspecified),10.74%
16,CCCN1CC2(CCN(c3ncc(F)cn3)CC2)CC1C(=O)O (stereo unspecified),2.005%
17,O=C(O)C(F)(F)F.O=C(O)C(F)(F)F.c1ccc(OCC2C[C@@H]3[C@@H](C2)OCCN3Cc2ccoc2)nc1 (stereo partly specified),92.52%
18,CNCc1cn(C[C@H]2C[C@@H]3CCN2C[C@@H]3C(=O)NC2CCCCC2)nn1,-0.1027%
19,CCNC(=O)c1cn(C(C)(C)C)c2ncccc12,133.4%
20,CCCN(CCN(C)C)C(=O)Cc1cn2ccsc2n1,-3.087%
21,O=C(O)C(F)(F)F.O=C(O)C(F)(F)F.c1cnc(N2CCCC3(CCN(CC4CC4)C3)C2)nc1 (stereo unspecified),-2.531%
22,CCN1C(=O)C2(CCCCC2)NC12CCSCC2,-2.409%
23,COC[C@H]1CC[C@@H]2[C@@H](CCN2Cc2ccco2)O1.O=C(O)C(F)(F)F,137.5%

row,SMILES,Percent Effect
1,CC(=O)C1(c2ccccc2)CCN(C(=O)CC2CNCCO2)CC1 (stereo unspecified),5.115%
2,CC(=O)NC(C)C(=O)NCc1ccc(N2CCNC(=O)C2)cc1 (stereo unspecified),100.5%
3,OCC1N(Cc2ccco2)[C@H]2CC[C@]1(O)CC2 (stereo partly specified),109.9%
4,Cc1cc(C)c(CNc2nc3ccccc3cc2CO)c(=O)[nH]1,34.93%
5,CC(C)n1[nH]c(=O)c2c1NC(=O)CSC2c1cccc(OCC(N)=O)c1 (stereo unspecified),107.3%
6,CC[C@H](C)[C@@H](CO)NC(C)Cc1ccccc1F (stereo partly specified),127.2%
7,CN(Cc1ccccn1)C1CCC[C@@H]2CN(CC3CC3)C[C@H]12.O=C(O)C(F)(F)F.O=C(O)C(F)(F)F (stereo partly specified),-32.78%
8,CC(C)=CCN1C[C@H]2CC[C@@H]1CN(Cc1cc(=O)[nH]c(=O)[nH]1)C2,7.172%
9,c1cnc(Nc2ccc(C3CCCCN3)cn2)cn1 (stereo unspecified),123.5%
10,CNC(=O)[C@@H]1C[C@H]2CN(c3ncccn3)C[C@H]2N1C(C)C.O=C(O)C(F)(F)F.O=C(O)C(F)(F)F,-5.727%
11,CN1CCC2(CC1)CNC(=O)c1ccccc1O2,-4.791%
12,COc1ccc(-n2nnnc2C2(NCc3ccco3)CCCCC2)cc1,77.41%
13,CNC(=O)c1ccc2c(c1)C1(CCN(CC3CC3)CC1)C(=O)N2.O=C(O)C(F)(F)F,108.4%
14,Cc1nn(C)c(C)c1C(C(=O)O)N1CC=C(c2ccccc2)CC1 (stereo unspecified),-20.97%
15,CC(C)c1nc(C2CCCNC2)no1.Cl (stereo unspecified),-31.86%
16,Cl.O=C(N1CCOCC1)N1CCC2(CCNC2)C1 (stereo unspecified),-12.19%
17,Cc1cccc(CN2CCC3(CCCN(CC(=O)N(C)C)C3)C2)n1.O=C(O)C(F)(F)F (stereo unspecified),2.241%
18,Cc1ncsc1CN1C[C@@H]2CN(Cc3cccnc3)CCO[C@@H]2C1,-8.283%
19,O[C@@]1(CNCCCOc2cccnc2)CCCN2CCCC[C@@H]21,-22.25%
20,CCCNC(=O)c1cn(C(C)(C)C)c2ncccc12,115.3%
21,CNC(=O)CN1CCO[C@H]2CN(C(=O)c3ccncc3F)C[C@H]21.O=C(O)C(F)(F)F,-18.06%
22,COCCNc1nc2c(c(NCc3cnc(C)c(C)c3)n1)CCNCC2,2.827%
23,O=C(N[C@H]1COC[C@@H]1N1CCCC1)c1c[nH]nc1C1CCCCC1,3.503%

row,SMILES,Percent Effect
1,Fc1cnc(N2CCCC3(CN(Cc4cccs4)CCO3)C2)nc1.O=C(O)C(F)(F)F (stereo unspecified),111.6%
2,Cc1cccc(CO[C@@H]2CC[C@H]3[C@H]2OCCN3Cc2ccoc2)n1,89.7%
3,CC(=O)NC[C@H]1C[C@@H]2CCN1C[C@@H]2c1cc(-c2cccs2)nn1C,-4.622%
4,Cc1ccc(N2CC[C@@H]3[C@@H]2CCN3Cc2ccsc2)nn1.O=C(O)C(F)(F)F.O=C(O)C(F)(F)F,101.6%
5,Cc1cc(CN2C[C@@H]3COC[C@]3(CNC(=O)N3CCCC3)C2)no1.O=C(O)C(F)(F)F,-10.59%
6,Cc1noc(C)c1CN1C[C@H](OCC2CC2)[C@H]2COC[C@H]21.O=C(O)C(F)(F)F,-11.17%
7,O=C(NCc1ccccn1)[C@@H]1COC[C@H]2CNC[C@H]21,-0.4259%
8,CCCN1CC[C@@H]2OC[C@H](C(=O)Nc3cccnc3)C[C@@H]2C1.O=C(O)C(F)(F)F.O=C(O)C(F)(F)F,103.7%
9,COC1CCC[C@@H]2CN(Cc3csc(C)n3)C[C@H]12.O=C(O)C(F)(F)F (stereo partly specified),-10.37%
10,CC(C)(C)n1cc(C2=CCN(CCNC(=O)c3ccccc3)CC2)cn1,-2.502%
11,CNC(=O)[C@H]1C[C@@H]2CCN(Cc3ccncc3)C[C@H]2O1.O=C(O)C(F)(F)F.O=C(O)C(F)(F)F,103.5%
12,O=C(O)C(F)(F)F.O=C(O)C(F)(F)F.O=C1CC2(CCN(CC3CC3)C2)CN1c1cccnc1 (stereo unspecified),7.384%
13,CN(C)C(=O)CN1CCN(c2ncccn2)[C@@H]2CS(=O)(=O)C[C@@H]21,-3.142%
14,O=C(O)C(F)(F)F.O=C(O)C(F)(F)F.O=C([C@H]1CN(Cc2ccncc2)C[C@H]2OCC[C@@H]12)N1CCCCO1,11.08%
15,Cc1cc(CN2CC[C@H]3C[C@H](C(=O)N(C)C)O[C@@H]3C2)no1,-3.331%
16,Cc1cccc(CN2C[C@H](NS(C)(=O)=O)[C@@H]3OCCC[C@@H]32)n1.O=C(O)C(F)(F)F.O=C(O)C(F)(F)F,-8.995%
17,C[C@H]1C[C@@H]2CCN(Cc3nccs3)C[C@H]2O1,-9.973%
18,CN(Cc1cncnc1)[C@H]1CN(Cc2ccco2)[C@@H]2CCCO[C@@H]21,-12.03%
19,CNCc1cn(C[C@H]2CC3CCN2C[C@@H]3C(=O)Nc2ccccc2)nn1 (stereo partly specified),-4.498%
20,CC(c1ccc(F)cc1)N1CCN(Cc2ccc(C#N)cc2)CC1 (stereo unspecified),26.99%
21,COCCNC(=O)[C@H]1C[C@@H]2CCN(Cc3ccncc3)C[C@H]2O1.O=C(O)C(F)(F)F.O=C(O)C(F)(F)F,99.07%
22,CC[C@@H]1N(Cc2ccncc2)CCC[C@]12CCC(=O)N2CCOC.O=C(O)C(F)(F)F.O=C(O)C(F)(F)F,102.9%
23,CC(C)(C)c1cn(C[C@H]2CC3CCN2C[C@@H]3C(=O)NC2CC2)nn1 (stereo partly specified),12.02%

row,SMILES,Percent Effect
1,Cc1ncc(CN2CCC3(CCCN(CC4CCC4)C3)C2)cn1 (stereo unspecified),97.43%
2,Cc1nc(CN2C[C@@H]3CN(C(=O)c4ccncc4)C[C@@H]3C2)cs1,103.2%
3,COCCN1CC[C@]2(CN(Cc3ccccn3)C[C@H]2C)C1=O.O=C(O)C(F)(F)F.O=C(O)C(F)(F)F,-7.652%
4,Cc1noc(C)c1CN1CCO[C@H]2[C@H](Oc3ccccn3)CC[C@@H]21.O=C(O)C(F)(F)F.O=C(O)C(F)(F)F,-5.059%
5,CN1CCN(C[C@@H]2OC[C@H]3CN(Cc4ccncc4)CC[C@H]32)CC1,117.8%
6,Cc1cccc(CN2C[C@H](OCc3ccccn3)[C@H]3COC[C@H]32)n1.O=C(O)C(F)(F)F.O=C(O)C(F)(F)F,114.7%
7,O=C1[C@H]2CN(Cc3ccoc3)C[C@@H]2CCN1Cc1cccnc1,-2.353%
8,COCCO[C@@H]1C[C@H]2CN(C(=O)c3ccc(C)nc3)CCN2C1,-21.72%
9,Fc1cnc(N2CCCC3(CCN(Cc4ccsc4)C3)C2)nc1.O=C(O)C(F)(F)F.O=C(O)C(F)(F)F (stereo unspecified),-8.586%
10,CC(C)N1CCO[C@H]2CN(C(=O)c3ccncc3F)C[C@H]21.O=C(O)C(F)(F)F,-21.77%
11,CCOCCCNC(=O)c1cn(C(C)(C)C)c2ncccc12,117.9%
12,COCCN1CCN(S(C)(=O)=O)Cc2cccnc21,94.34%
13,Cn1cnc(S(=O)(=O)N2C[C@H]3CN(Cc4ccccn4)C[C@H]3C2)c1.O=C(O)C(F)(F)F.O=C(O)C(F)(F)F,1.449%
14,Cc1ncsc1CN1C[C@H](OCc2ccncc2)[C@H]2OCCC[C@H]21.O=C(O)C(F)(F)F.O=C(O)C(F)(F)F,-13.88%
15,Cc1cccnc1CC(C)N(C)Cc1cccs1 (stereo unspecified),-8.458%
16,O=C(NC[C@H]1C[C@@H]2CCN1C[C@@H]2CN1CCCC1)c1ccco1,7.038%
17,COc1ncccc1CN1CC[C@H]2[C@H]1CCN2CCN(C)C.O=C(O)C(F)(F)F.O=C(O)C(F)(F)F.O=C(O)C(F)(F)F.O=C(O)C(F)(F)F,-2.708%
18,N#Cc1cnc2ccccc2c1N1CCNCC1,-0.76%
19,Cc1cccc(C(=O)N2C[C@@H]3OCCN(C(C)C)[C@@H]3C2)n1,-13.51%
20,O=C(NCCc1c[nH]cn1)c1ccccc1C1CCNC1 (stereo unspecified),-4.788%
21,COc1c(CNCCc2c[nH]c3ccccc23)c(C)nn1C,86.16%
22,O=C(COc1cccc(F)c1)N1C[C@@H](O)[C@H](N2CCCC2)C1,-2.251%
